Several values for one entry are separate records, joined by “and”; a condition that tells them apart may be missing. Equal values may be shown once. Inconclusive results are not listed. Some structures have more than one record in an assay (separate samples or runs), and their calls can disagree. Activity calls are given as the source filed them. Unless noted, calls come from the whole dose curve; as a rule, active = well fitted curve in either direction with a large enough effect (not every such curve was filed as active); inconclusive = small, poorly fitted or top-dose-only effect, or another doubt; inactive = flat fitted curve, though single readings scatter.
What was measured:
[1] = Cell Viability - BJ (AID 421; calls by dose curve;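 note: potency is the fitted concentration of half-maximal effect; cells exposed to compound for 40 hours at 37 °C before readout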); conditions: BJ fibroblast viability, qHTS
Outline: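 Cytotoxicity in human BJ foreskin fibroblasts is scored as loss of cellular ATP after a 40-hour exposure, measured by luciferase luminescence. Controls are DMSO and 100 uM tamoxifen.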

[2] = Cell Viability - Jurkat (AID 426;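 active = dose-dependent loss of cell ATP signal giving a full or clear fitted curve, ranked by lower potency value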; note: potency is the fitted concentration of half-maximal effect); conditions: qHTS
Outline: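 Jurkat (Clone E6-1) cells, 5000/well in complete medium, exposed to compounds for 40 hr at 37C; intracellular ATP measured by CellTiter-Glo luminescence after 20 min at room temperature. AC50 from Hill fits.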

[3] = Cell Viability - Hek293 (AID 427;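 active = compounds whose dose-response curve shows a full or clear partial loss of cell viability, called from curve shape rather than a numeric limit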;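 note: potency is the fitted concentration of half-maximal effect; cells exposed to compound for 40 hours at 37 °C before reading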); conditions: qHTS
Outline: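 qHTS, human embryonic kidney (adenovirus-transformed) cells; 40 hr cpd, 37 °C; CellTiter-Glo ATP luminescence. Norm: DMSO = 0, 100 uM tamoxifen = 100% inhibition. Hill-fit AC50.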

[4] = Cell Viability - HepG2 (AID 433; calls by dose curve;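 note: potency is the fitted concentration of half-maximal effect; potency for ATP loss meaning cytotoxicity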); conditions: qHTS
Outline: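 Cytotoxicity read as ATP loss (CellTiter-Glo luminescence) after 40 hr compound exposure of HepG2, 1500 cells/well, 37 °C. AC50 by Hill equation; 0% set by DMSO, 100% inhibition by 100 uM tamoxifen.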

[5] = Cell Viability - SK-N-SH (AID 435; calls by dose curve; note: potency is the fitted concentration of half-maximal effect); conditions: SK-N-SH neuroblastoma cell viability qHTS
Outline: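 qHTS cytotoxicity: CellTiter-Glo ATP luminescence after 40 h compound exposure of human neuroblastoma SK-N-SH cells at 37 °C. AC50 derived by Hill-equation fitting, with DMSO as basal and 100 uM tamoxifen as full inhibition.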

[6] = biological target: Cytochrome P450 1A2 (Homo sapiens) (UniProt P05177); assay: p450-cyp1a2 (AID 410; calls by dose curve; note: potency is the fitted concentration of half-maximal effect;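 for activity change, negative = inhibition: -100% = full effect of reference inhibitor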); conditions: recombinant CYP1A2, luciferin-ME demethylation, luminescence; series mostly up to 57 µM
Outline: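 20nM CYP1A2 with 100uM Luciferin-ME (at Km) in 100mM KPO4; compound preincubated 10 min, NADPH regeneration added, 60 min at room temperature. Luciferin quantified by luminescence after detection reagent; normalized to 57 uM furafylline.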

[7] = Cell Viability - MRC5 (AID 434; calls by dose curve;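 note: potency is the fitted concentration of half-maximal effect; potency reflects cytotoxicity seen as loss of intracellular ATP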); conditions: MRC5 lung fibroblast viability, qHTS
Outline: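 MRC5 normal human lung fibroblasts, 1500 cells/well, exposed to compound for 40 hr at 37 C. Cellular ATP was read by CellTiter-Glo luminescence; data normalized to DMSO and 100 uM tamoxifen, with AC50 from Hill fits.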

[8] = AP1 Signaling Pathway (AID 357); conditions: ME-180 (cervical carcinoma) AP-1-bla reporter, EGF-induced, beta-lactamase ratio, 5 h;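 note: ME-180 reporter cells stimulated with EGF at its EC50 level; % is set by controls: 0 for no effect and ±100 for the full control effect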
Outline: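 AP-1-bla ME-180 cells, Opti-MEM + 0.5% dialyzed FBS, plated overnight 37 °C. Cpd titration + EC50 EGF, 5 h 37 °C. CCF4 2.5 h RT; ex 405, em 460/530 ratio → %activity, AC50.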

[9] = NFAT Signaling Pathway (AID 444); conditions: Jurkat NFAT-bla M1, carbachol, beta-lactamase ratio, 5 h;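 note: carbachol stimulus at about its EC50 of 1 µM final; % is set by controls: 0 for no effect and ±100 for the full control effect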
Outline: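 Jurkat cells with NFAT-driven β-lactamase reporter and co-expressed M1 receptor, stimulated with carbachol (final 1 uM, ~EC50), compound titration, 5 h at 37 °C. CCF4 loaded 1 h at RT; 460/530 nm ratio gave %activity and AC50.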

Sequence of Cytochrome P450 1A2 (Homo sapiens) (P05177 whole entry, looked up): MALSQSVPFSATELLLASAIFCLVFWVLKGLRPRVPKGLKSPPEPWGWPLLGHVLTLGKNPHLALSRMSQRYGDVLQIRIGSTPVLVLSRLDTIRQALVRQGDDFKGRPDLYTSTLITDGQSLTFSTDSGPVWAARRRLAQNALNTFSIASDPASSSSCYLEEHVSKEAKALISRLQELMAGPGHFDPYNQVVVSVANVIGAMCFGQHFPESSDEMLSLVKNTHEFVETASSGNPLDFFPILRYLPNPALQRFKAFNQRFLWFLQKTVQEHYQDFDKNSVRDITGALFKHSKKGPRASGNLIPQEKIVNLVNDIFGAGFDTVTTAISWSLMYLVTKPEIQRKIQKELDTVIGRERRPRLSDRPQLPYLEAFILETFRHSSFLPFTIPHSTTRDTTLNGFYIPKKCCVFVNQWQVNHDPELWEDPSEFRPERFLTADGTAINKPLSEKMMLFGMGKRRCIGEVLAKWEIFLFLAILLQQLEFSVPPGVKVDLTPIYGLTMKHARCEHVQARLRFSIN

Nc1ncn([C@@H]2O[C@H](CO)[C@@H](O)[C@H]2O)c(=O)n1
Potency [1]: > 92 µM (inactive) | Potency [2]: 1.01 µM (active) | Potency [3]: 6.9 µM (active) | Potency [4]: > 92 µM (inactive) | Potency [5]: 16.6 µM (active)

COC(=O)[C@H]1[C@H]2C[C@@H]3c4[nH]c5cc(OC)ccc5c4CCN3C[C@H]2C[C@@H](OC(=O)c2cc(OC)c(OC)c(OC)c2)[C@@H]1OC
Potency [2]: 35.9 µM (active) | Potency [5]: 46.3 µM (active)

CCCCCCCC/C=C\CCCCCCCC(=O)NCc1ccc(O)c(OC)c1
Potency [6]: 20 µM (active)

CCCCOCCOCCOCc1cc2c(cc1CCC)OCO2
Potency [1]: > 92 µM (inactive) | Potency [2]: > 92 µM (inactive) | Potency [3]: > 92 µM (inactive) | Potency [4]: > 92 µM (inactive) | Potency [7]: > 92 µM (inactive) | Potency [5]: > 92 µM (inactive)

C[C@]12CCC(=O)C=C1CC[C@@H]1[C@@H]2C(=O)C[C@@]2(C)[C@H]1CC[C@]2(O)C(=O)CO
activity change, negative = inhibition ([8]; at 17.2 µM (top of the series)): 7.64% (inactive) | activity change, negative = inhibition ([9]; at 17.2 µM (top of the series)): -6.84% (inactive)

CCN1CCc2nc(N)oc2CC1
activity change, negative = inhibition ([8]; at 38 µM (top of the series)): 9.25% (inactive) | Potency [6]: inactive | activity change, negative = inhibition ([9]; at 38 µM (top of the series)): -7.89% (inactive)

CN1CCN(C2=Nc3ccccc3Oc3ccc(Cl)cc32)CC1
Potency [6]: 3.16 µM (active)

CSc1ccc(C(=O)c2[nH]c(=O)[nH]c2C)cc1
activity change, negative = inhibition ([8]; at 38 µM (top of the series)): -4.8% (inactive) | activity change, negative = inhibition ([9]; at 38 µM (top of the series)): -2.92% (inactive)

Fc1ccc(C(c2ccc(F)cc2)N2CCN(C/C=C/c3ccccc3)CC2)cc1
activity change, negative = inhibition ([8]; at 17.2 µM (top of the series)): -10.9% (inactive) | activity change, negative = inhibition ([9]; at 17.2 µM (top of the series)): -88.5% (active)

CCOC(=O)c1cnc2c(cnn2CC)c1NN=C(C)C
Potency [6]: 501 nM (active) and 126 nM (active) | activity change, negative = inhibition ([9]; at 38 µM (top of the series)): 6.94% (inactive)

O=C(O)CCCCCCCC(=O)O
Potency [6]: inactive | activity change, negative = inhibition ([9]; at 38 µM (top of the series)): -0.521% (inactive)

COc1ccc2c(c1OC)C(=O)O[C@@H]2[C@H]1c2c(cc3c(c2OC)OCO3)CCN1C
activity change, negative = inhibition ([8]; at 17.2 µM (top of the series)): -3.96% (inactive) | activity change, negative = inhibition ([9]; at 17.2 µM (top of the series)): -10.3% (inactive)

CCc1cccc(N(C)C(N)=Nc2cccc3ccccc23)c1
activity change, negative = inhibition ([9]; at 38 µM (top of the series)): -9.54% (inactive)

Cc1ccc(=O)n(-c2ccccc2)c1
activity change, negative = inhibition ([8]; at 38 µM (top of the series)): -0.00383% (inactive) | Potency [6]: inactive and 31.6 µM (active) | activity change, negative = inhibition ([9]; at 38 µM (top of the series)): 14.9% (inactive)

CC(C)(Oc1ccc(CCNC(=O)c2ccc(Cl)cc2)cc1)C(=O)O
activity change, negative = inhibition ([8]; at 17.2 µM (top of the series)): 3.65% (inactive) and 3.52% (inactive) | Potency [6]: inactive | activity change, negative = inhibition ([9]; at 17.2 µM (top of the series)): -9.97% (inactive) and 7.1% (inactive)

CN(C(=O)CCCOc1ccc2[nH]c(=O)ccc2c1)C1CCCCC1
activity change, negative = inhibition ([8]; at 38 µM (top of the series)): -11.1% (inactive) | Potency [6]: inactive | activity change, negative = inhibition ([9]; at 38 µM (top of the series)): -14.2% (inactive)

C[C@]12CCC(=O)C=C1CC[C@@H]1[C@@H]2CC[C@@]2(C)[C@H]1CC[C@]2(O)C(=O)CO
activity change, negative = inhibition ([8]; at 17.2 µM (top of the series)): 14.7% (inactive) | activity change, negative = inhibition ([9]; at 17.2 µM (top of the series)): 2.94% (inactive)

CCCN(CCC)C(=O)C(CCC(=O)O)NC(=O)c1ccccc1 (stereo not drawn)
activity change, negative = inhibition ([8]; at 17.2 µM (top of the series)): 1.43% (inactive) | activity change, negative = inhibition ([9]; at 17.2 µM (top of the series)): -1.88% (inactive)

C[C@]12C=CC(=O)C=C1CC[C@H]1[C@@H]3C[C@@H](O)[C@](O)(C(=O)CO)[C@@]3(C)C[C@H](O)[C@@]12F
activity change, negative = inhibition ([8]; at 17.2 µM (top of the series)): -5.22% (inactive) | activity change, negative = inhibition ([9]; at 17.2 µM (top of the series)): 16.1% (inactive)

COCC(=O)O[C@]1(CCN(C)CCCc2nc3ccccc3[nH]2)CCc2cc(F)ccc2[C@@H]1C(C)C
Potency [6]: 31.6 µM (active) | activity change, negative = inhibition ([9]; at 38 µM (top of the series)): -15.7% (inactive)
